The source of these data is PubChem BioAssay AID720709 (National Center for Advancing Translational Sciences (NCATS), 2013).

SMILES strings stand for the structures. Hit rate of the full screen: of about 360,000 compounds, about 520 (0.14%) were called active. Not shown: some 3% with an inconclusive outcome. Shown is part of a subset that was picked to be rich in actives. A number with no mark means an inactive call. Calls come from the whole dose curve; as a rule, active = well fitted inhibition curve with a large enough effect; inconclusive = small, poorly fitted or top-dose-only effect; inactive = no such curve, though single readings can be large or run the other way.
Potency is the fitted concentration of half-maximal effect.

Sequence of Rap guanine nucleotide exchange factor 3 (Homo sapiens) (O95398 whole entry, looked up): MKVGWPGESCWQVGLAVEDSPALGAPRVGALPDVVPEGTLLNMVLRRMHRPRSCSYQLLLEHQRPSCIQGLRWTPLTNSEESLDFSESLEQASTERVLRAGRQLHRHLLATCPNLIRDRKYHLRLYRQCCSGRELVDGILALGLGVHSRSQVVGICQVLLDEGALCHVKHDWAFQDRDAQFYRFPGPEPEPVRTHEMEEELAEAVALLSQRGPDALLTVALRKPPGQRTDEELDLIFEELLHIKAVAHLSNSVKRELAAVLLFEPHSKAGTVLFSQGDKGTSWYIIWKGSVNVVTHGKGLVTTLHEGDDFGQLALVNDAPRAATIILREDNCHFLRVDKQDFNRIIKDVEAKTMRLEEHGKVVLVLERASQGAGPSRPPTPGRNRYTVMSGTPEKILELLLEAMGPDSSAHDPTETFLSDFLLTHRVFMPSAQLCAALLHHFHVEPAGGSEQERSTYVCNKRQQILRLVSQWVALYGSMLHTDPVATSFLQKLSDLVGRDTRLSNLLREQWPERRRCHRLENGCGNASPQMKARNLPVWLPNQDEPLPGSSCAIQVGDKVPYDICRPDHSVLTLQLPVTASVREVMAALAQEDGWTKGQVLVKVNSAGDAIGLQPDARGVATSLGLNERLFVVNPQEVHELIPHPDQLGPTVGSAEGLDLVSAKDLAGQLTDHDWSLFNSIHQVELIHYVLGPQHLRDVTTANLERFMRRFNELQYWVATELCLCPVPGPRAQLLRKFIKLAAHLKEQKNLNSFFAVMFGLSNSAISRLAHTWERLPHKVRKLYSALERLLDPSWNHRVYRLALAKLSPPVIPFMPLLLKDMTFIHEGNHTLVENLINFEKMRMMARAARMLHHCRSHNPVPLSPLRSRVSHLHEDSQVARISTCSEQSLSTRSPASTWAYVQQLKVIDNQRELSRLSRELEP

This assay deals with Rap guanine nucleotide exchange factor 3 (Homo sapiens) (UniProt O95398). The assay is described as follows: qHTS for Antagonist of cAMP-regulated guanine nucleotide exchange factor 3 (EPAC1): primary screen. Note: nearly all actives have a fitted effect of over 50% in size. Particulars: EPAC1 GEF assay, Rap1b-BODIPY-GDP exchange fluorescence; series mostly up to 115 µM; activity change, negative = inhibition: at the top concentration. The source says:
In multi-cellular eukaryotic organisms, the effects of cAMP are transduced by two ubiquitously-expressed intracellular cAMP receptors, the classic protein kinase A/cAMP-dependent protein kinase (PKA/cAPK) and the more recently discovered exchange protein directly activated by cAMP/cAMP-regulated guanine nucleotide exchange factor (EPAC/cAMP-GEF). Both PKA and EPAC are ubiquitously expressed in all tissues, and an increase in intracellular cAMP levels will lead to the activation of both PKA and EPAC. Therefore, careful dissections of the individual role and relative contribution of EPAC and PKA within the overall cAMP signaling in various model systems are critical for further elucidating the mechanism of cAMP signaling. To date no EPAC-specific antagonists and agonist, as well as isoform-specific agonists have been reported, and developing EPAC-specific pharmacological probes to determine the physiological functions that EPAC play in the overall cAMP-mediated signaling remains a major challenge within the research field. Furthermore, identified regulators of EPAC may lead to new mechanism-based therapeutic strategies specifically targeting the EPAC / cAMP-signaling components as EPAC has been implicated to play important roles in major human pathological conditions such as diabetes, heart disease, and cancer. This qHTS will be used to screen the Molecular Libraries Small Molecule Repository (MLSMR) as a concentration-titration series using the NCGC unique quantitative screening (qHTS) platform to find inhibitors for EPAC1. In addition, this assay will also be used as a counterscreen for the EPAC2 qHTS. This fluorescent based assay is developed and validated for EPAC1 that measures exchange using EPAC effector Rap1 complex with BODIPY-GDP, a GDP analog with a tethered fluorophores. Inhibitors are identified by monitoring the change in fluorescence signal as the exchanged free BODIPY-GDP has a reduced fluorescence compared to Rap1-bound BODIPY-GDP. Decrease in signal (inhibition) is the desired outcome for the EPAC1 antagonist while no activity in this assay is desired for the EPAC2 antagonist counterscreen. de Rooij, J., Zwartkruis, F. J., Verheijen, M. H., Cool, R. H., Nijman, S. M., Wittinghofer, A., and Bos, J.L. (1998) Nature 396, 474-477 [2] Kawasaki, H., Springett, G. M., Mochizuki, N., Toki, S., Nakaya, M., Matsuda, M., Housman, D. E., and Graybiel, A. M. (1998) Science 282, 2275-2279 NIH Chemical Genomics Center [NCGC] NIH Molecular Libraries Probe Centers Network [MLPCN] MLPCN Grant: NS066510 Assay Submitter (PI): Xiaodong Cheng, The University of Texas, Medical Branch
Briefly, three uL of reagents (100 nM EPAC1, 250 nM RAP1B-BODIPY-GDP, 50 uM GDP) were dispensed into a 1536-well Greiner black solid-bottom medium binding assay plate. Controls and test compounds (23 nL) were transferred to the plate via a Kalypsys pin tool equipped with a 1536-pin array. The plates were centrifuged at 1,000 rpm for 15 seconds followed by 5 minute incubation at room temperature. The assay plates were read at 5 minute intervals for 30 minutes in the ViewLux plate reader using 480nm excitation and 540nm emission filters. The results were normalized to the […] positive control ATA and DMSO.
Regarding `CN1CCN(c2ccc3c(c2)OC[C@H](Cc2ccccc2)NS3(=O)=O)CC1`, the “activity change, negative = inhibition” value is -10.2%.
On to `CC(C)C1C(=O)N(Cc2cn(CCC3OCCO3)nn2)CCS(=O)(=O)N1Cc1ccc(-c2ccccc2C(F)(F)F)cc1` (centres undefined), for which the “activity change, negative = inhibition” value was -16.9%.
`OCCC#Cc1ccc(N2C(c3ccsc3)=Cc3ccc(F)cc3C2c2c[nH]c3ccccc23)cc1` (centres undefined): the “activity change, negative = inhibition” value is 1.44%.
On the same count and under the same terms, then `COc1ccc(-c2cc3n(n2)CCc2nc4ccccc4n2-3)cc1`, with 3.51%.
Same read-out and setting: then `COc1ccc(C2OC(CCc3ccccc3)Cc3[nH]c(=S)[nH]c(=O)c32)cc1` (centres undefined), with -21.1%.
Consider `Nc1nc2c(Br)ccc(Br)c2cc1C(=O)NCCc1ccccc1`, for which the “activity change, negative = inhibition” value was -1.34%.
As to `CCC(C)CN1C(=O)CSCC1(C)C(=O)NCc1ccccc1` (centres undefined), the “activity change, negative = inhibition” value was -4.93%.
Turning to `O=C(NCc1ccccc1)C1c2ccccc2OCC(=O)N1C1CC1` (centres undefined), the “activity change, negative = inhibition” value is -2.01%.
With `N#Cc1ccc(-c2nc3c(Cl)cc(C(F)(F)F)cn3c2Cc2ccccc2C(F)(F)F)cc1`, the “activity change, negative = inhibition” value was -5.26%.
For the compound `O=C(NC1CCCC1)C1c2ccccc2OCC(=O)N1Cc1ccccc1` (centres undefined), the “activity change, negative = inhibition” value was -15.9%.
For `CC(C)NC(=O)N1Cc2cc(C(=O)NCC(F)(F)F)nc(-c3cccc(-c4cc5ccccc5o4)c3)c2[C@@H]1CCO`, the “activity change, negative = inhibition” value is 7.65%.
For `O=S1(=O)CC(N2CCN(CCO)CC2)CN1Cc1cn(Cc2ccc(Cl)cc2)nn1` (centres undefined), the “activity change, negative = inhibition” value was -10.3%.
The same measure, in the same setting: then `COC(=O)[C@]12CCCCC=C1N(Cc1ccc3c(c1)OCO3)C(=O)[C@H](CC(=O)N1CCOCC1)C2`, with -8.74%.
For the compound `CCOc1ccc(CC(=O)Nc2ccc(S(=O)(=O)Nc3cc(C)on3)cc2)cc1OCC`, the “activity change, negative = inhibition” value was 4.44%.
Consider `Cc1cccc(C)c1NC(=O)C(c1cccc2ccccc12)n1c(=O)c(-c2ccco2)nc2ccccc21` (centres undefined), for which the “activity change, negative = inhibition” value was -20.9%.
In the case of `CCCCCCN1CCN(C2CN(Cc3cn(Cc4ccc(F)cc4)nn3)S(=O)(=O)C2)CC1` (centres undefined), the “activity change, negative = inhibition” value is -0.786%.
In the case of `CCC(C(=O)Nc1c(C)cccc1C)n1c(-c2cc(C)cs2)nc2ccccc21` (centres undefined), the “activity change, negative = inhibition” value was -5.26%.
With `CN(C)S(=O)(=O)c1cccc(C(=O)OCC(=O)N2CCCC2=O)c1`, the “activity change, negative = inhibition” value was -1.48%.
As for `CC(C)c1ccc2c(c1)c(SC(C)(C)C)c(CC(C)(C)C(=O)O)n2Cc1ccc(Cl)cc1`, the Potency is 25.1 µM (active).
For the compound `COC(=O)[C@]12CCCCC=C1N(Cc1ccc3c(c1)OCO3)C(=O)[C@H](CC(=O)NCc1cccs1)C2`, the “activity change, negative = inhibition” value was 8.77%.
Take `Cc1ccc(-c2nc3c(C)cc(Br)cn3c2Cc2ccccc2)cc1`: the “activity change, negative = inhibition” value is -12.7%.
For the compound `OC(c1ccccc1)(c1ccccc1)C1CCN(CCCOc2ccccc2)CC1`, the “activity change, negative = inhibition” value is 16.4%.
The same measure, in the same setting: then `C=CCC[C@@H](CCCCC)OC(=O)/C=C/[C@@H](O)[C@H](O)C[C@H](O)CC=C`, with -3.19%; and `CCOC(=O)[C@]12CCCC=C1N(Cc1ccc(Cl)cc1Cl)C(=O)[C@H](CC(=O)N1CCCCC1)C2`, with 24.7%.
For the compound `Cc1cccc(C)c1-n1nnnc1C1(C)CCC(=O)N1CCOc1ccccc1` (centres undefined), the “activity change, negative = inhibition” value was 14.7%.
For the compound `CC1(C)OC(=O)C2=C(C[C@@H](C3CCCC3)O[C@@H]2c2ccc(Cl)cc2)O1`, the “activity change, negative = inhibition” value was -10.6%.
Still for that read-out and setting: then `COc1ccc(NC(=O)C(c2ccncc2)n2c(=O)c(-c3cc4ccccc4[nH]3)nc3ccccc32)cc1` (centres undefined), with -8.06%.
For the compound `CCCNC(=O)c1cc2c(c(-c3cccc(-c4ccc(C#N)cc4)c3)n1)[C@@H](CCO)N(C(=O)CC)C2`, the “activity change, negative = inhibition” value was -12.9%.
Regarding `N#Cc1c(-c2ccccc2)nc(SCc2cccc(C(F)(F)F)c2)[nH]c1=O`, the Potency is 70.8 µM (active).
`COC(=O)C[C@@H]1C=C[C@@H](NS(=O)(=O)c2cccc(OC)c2)[C@@H](CO)O1`: the “activity change, negative = inhibition” value is -27.2%.
Regarding `CCCCCc1c(Cc2ccccc2)ncn1CCc1ccccc1OC`, the “activity change, negative = inhibition” value is -18.1%.
For the compound `COC(=O)C1(C(=O)OC)C[C@H](c2ccccc2)N(Cc2ccccc2OC)[C@@H]1c1ccccc1`, the “activity change, negative = inhibition” value is -3.05%.
Take `Nc1nc2ncccn2c1-c1ccccc1`: the “activity change, negative = inhibition” value was -20.8%.
For the compound `COC(=O)C[C@@H]1C=C[C@@H](NC(=O)c2cccnc2)[C@@H](CO)O1`, the “activity change, negative = inhibition” value was -6.55%.
In the case of `CCOc1ncccc1C(=O)NNC(=O)c1cccc(S(=O)(=O)Nc2ccccc2OC)c1`, the “activity change, negative = inhibition” value is 11.9%.
Regarding `O=C(Nc1ccc(S(=O)(=O)Nc2nccs2)cc1)c1cc(=O)[nH]c2ccccc12`, the “activity change, negative = inhibition” value is -5.17%.
Same read-out and setting: as for `Cc1cc(Br)cn2c(Cc3ccsc3)c(-c3ccc(C#N)cc3)nc12`, the figure is -4.89%.
On to `CCCCn1nnnc1C(c1cc2ccccc2o1)N(C)Cc1ccc(Cl)c(Cl)c1` (centres undefined), for which the “activity change, negative = inhibition” value was 7.34%.
Turning to `CC(=O)C[C@@H]1OC[C@H](CO)N1S(=O)(=O)c1ccc(C)cc1`, the “activity change, negative = inhibition” value is 9.07%.
Same read-out and setting: as for `O=C1Nc2ccccc2NC(c2ccc3c(c2)OCO3)=C1N(Cc1ccc(F)cc1)C(=O)c1ccco1`, the figure is -26.5%; as for `CCOC(=O)[C@]12CCC=C1N(Cc1ccco1)C(=O)[C@H](CC(=O)N1CCSCC1)C2`, -20.2%; as for `O=C(NCc1ccccc1)C1c2ccccc2OCC(=O)N1CCCN1CCOCC1` (centres undefined), -7.15%.
Turning to `O=C(OC1CC2CC1[C@H]1CCCCN1C2=O)N1CCOCC1` (some centres undefined), the “activity change, negative = inhibition” value is 2.08%.
As to `CCc1nnc(NS(=O)(=O)c2ccc(NC(=O)c3cccc(OC(F)(F)C(F)F)c3)cc2)s1`, the “activity change, negative = inhibition” value was 6.32%.
